We go through 7 compounds from PubChem BioAssay (NCATS).

Assay [1] is described as follows: Quantitative high throughput screen for delayed death inhibitors of the malarial parasite plastid, 96 hour incubation (AID 488745). Also: series mostly up to about 29 µM; % is scaled to controls: 0 for no effect and ±100 for the full control effect; nearly all actives have a fitted effect of over 70% in size. The method, boiled down: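 Decreased firefly luciferase luminescence indicates inhibited growth of reporter-integrated P. falciparum after two generations (96 h, 37 C, 5% CO2). Infected erythrocytes at 0.1% parasitemia, 2% hematocrit, in Albumax-supplemented RPMI 1640.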

A short description of assay [2]: Quantitative high throughput screen for delayed death inhibitors of the malarial parasite plastid, 48 hour incubation (AID 488752). Also: % is scaled to controls: 0 for no effect and ±100 for the full control effect; nearly all actives have a fitted effect of over 65% in size. The method, boiled down:
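One-generation (48 h) growth assay: a decrease in luciferase signal from an integrated reporter in P. falciparum-infected red cells (0.1% parasitemia, 2% hematocrit) after compound exposure at 37 C indicates parasite inhibition.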

For assay [3], the target named is Thioredoxin reductase 1, cytoplasmic (Rattus norvegicus) (UniProt O89049). The assay can be described thus: qHTS Assay for Substrates of Mammalian Selenoprotein Thioredoxin Reductase 1 (TrxR1) (AID 488772).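 Also: series mostly up to about 57 µM; 0% is about no effect; a drop in NADPH fluorescence below the no-compound background marks a TrxR1 substrate.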 The method, boiled down: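 In this dual-purpose format, potential substrates are identified from the first fluorescence read after selenite addition, not from the 8-minute delta. Rat enzyme is preincubated with NADPH and then with compound at ~22 deg C.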
(Quantitative high-throughput screening tests each substance at several concentrations.)

The target is the same in assay [4]. Briefly: qHTS Assay for Inhibitors of Mammalian Selenoprotein Thioredoxin Reductase 1 (TrxR1) (AID 488773). Also: nearly all actives have a fitted effect of over 40% in size. Also: potency is read from the fitted curve at half-maximal effect. The conditions noted are these: Potency: inhibition. The method, boiled down:
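Inhibition is scored from the loss of NADPH fluorescence between first and last reads of an 8-min kinetic run. Selenite (400 uM) was the substrate, added after 15 min compound preincubation at room temperature.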

The target in assay [5] is Flap endonuclease 1 (Homo sapiens) (UniProt P39748). The assay can be described thus: qHTS Validation Assay for the Inhibitors of Human Flap endonuclease 1 (FEN1) (AID 488816). Also: potency is read from the fitted curve at half-maximal effect. The method, boiled down:
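Enzyme reagent 10 nM; cpds pinned; 15 min RT preinc.; substrate 50 nM final; reads t=0 and 15 min; no-enzyme buffer wells as neg. control; normalized data, 4-parameter Hill fit.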

The target of assay [6] is M-phase phosphoprotein 8 (Homo sapiens) (UniProt Q99549). Briefly: qHTS Validation Assay for Inhibitors for MPP8 Chromodomain Interactions with Methylated Histone Tails (AID 488949). Also: nearly all actives have a fitted effect of over 55% in size. Also: potency is read from the fitted curve at half-maximal effect. The method, boiled down: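 50 nM MPP8 + 50 nM b-H3K9me3 peptide, PBS pH 7.4/0.01% Tween-20, 30 min RT; + cpd 30 min RT; + AlphaScreen donor/Ni-chelate acceptor beads 10 ug/mL final, 30 min dark; luminescence read.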

For assay [7], the target named is Methanococcus maripaludis chaperonin (MmCpn) (UniProt Q6LX38). Briefly: High-Throughput Screening for Modulators of Cytosolic Chaperonin Activity: MmCpn Primary Screen (AID 488978).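 Also: 50 nM MmCpn enzyme hydrolysing 30 µM ATP at 37 °C; 0% is about no effect.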 The method, boiled down:
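Steps: chaperonin 50 nM final; add compound, 5 min RT; start with ATP, 30 uM final; hold 10 min at 37C; add ADP Transcreener HTRF reagent, 5 min; read ex 320, em 590 and 665 nm.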

The target of assay [8] is Transient receptor potential cation channel subfamily V member 1 (Homo sapiens) (UniProt Q8NER1). The assay can be described thus: HTS Assay for Compounds that Act as Enhancers of the Vanilloid Receptor 1 (AID 488979). Also: 0% is about no effect. The method, boiled down: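 TRPV1 cells loaded with Fluo-8 calcium dye; compound added and Ca2+ signal (ex 480/em 520 nm) followed 3 min, then capsaicin at EC20 added and read 2 more min to detect enhancement.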
Transient receptor potential cation channel subfamily V member 1 (Homo sapiens), sequence (Q8NER1 whole entry, looked up): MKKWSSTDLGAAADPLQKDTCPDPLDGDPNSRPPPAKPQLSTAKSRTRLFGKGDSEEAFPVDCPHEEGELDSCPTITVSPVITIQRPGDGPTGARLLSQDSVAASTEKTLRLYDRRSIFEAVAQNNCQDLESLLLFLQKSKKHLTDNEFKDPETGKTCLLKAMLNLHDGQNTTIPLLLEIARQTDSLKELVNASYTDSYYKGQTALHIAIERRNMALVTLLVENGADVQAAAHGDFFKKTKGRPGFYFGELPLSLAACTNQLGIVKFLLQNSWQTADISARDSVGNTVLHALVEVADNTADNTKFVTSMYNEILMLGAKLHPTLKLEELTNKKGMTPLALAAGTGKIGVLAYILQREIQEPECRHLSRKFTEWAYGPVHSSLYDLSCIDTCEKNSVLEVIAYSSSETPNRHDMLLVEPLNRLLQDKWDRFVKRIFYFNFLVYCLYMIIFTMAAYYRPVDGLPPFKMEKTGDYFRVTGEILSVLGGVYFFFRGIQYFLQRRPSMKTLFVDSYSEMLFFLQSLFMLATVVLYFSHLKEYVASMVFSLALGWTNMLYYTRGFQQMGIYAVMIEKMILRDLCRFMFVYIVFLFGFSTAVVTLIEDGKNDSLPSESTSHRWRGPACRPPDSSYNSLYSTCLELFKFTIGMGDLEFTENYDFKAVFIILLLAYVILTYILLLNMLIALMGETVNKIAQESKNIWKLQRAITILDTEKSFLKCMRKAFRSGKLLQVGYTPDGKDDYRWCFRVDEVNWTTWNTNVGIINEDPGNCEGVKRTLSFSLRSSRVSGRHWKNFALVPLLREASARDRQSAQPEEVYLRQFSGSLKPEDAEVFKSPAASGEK

The target in assay [9] is Thyrotropin receptor (Homo sapiens) (UniProt P16473). The assay can be described thus: qHTS Assay for Antagonists of the Thyroid Stimulating Hormone Receptor (AID 488980). Also: series mostly up to about 58 µM; 0% is about no effect. The method, boiled down: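 Readout is cAMP by HTRF competition between cellular cAMP and cAMP-d2 for a cryptate-labelled antibody. Antagonism was assessed in TSHR-transfected HEK293 cells stimulated with 4 nM TSH (EC80, final) in the presence of RO 20-1724.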

For assay [10], the target named is D(1A) dopamine receptor (Homo sapiens) (UniProt P21728). Briefly: HTS Assay for Allosteric Agonists of the Human D1 Dopamine Receptor: Primary Screen for Agonists (AID 488981). Also: 0% is about no effect. The method, boiled down: (§1)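 Tetracycline-induced HEK293 Trex D1 cells with forced coupling to calcium, loaded with no-wash calcium dye; kinetic fluorescence read 180 s after compound addition for agonism, then a further 180 s after an EC20 dopamine challenge for potentiation.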
D(1A) dopamine receptor (Homo sapiens), sequence (P21728 whole entry, looked up): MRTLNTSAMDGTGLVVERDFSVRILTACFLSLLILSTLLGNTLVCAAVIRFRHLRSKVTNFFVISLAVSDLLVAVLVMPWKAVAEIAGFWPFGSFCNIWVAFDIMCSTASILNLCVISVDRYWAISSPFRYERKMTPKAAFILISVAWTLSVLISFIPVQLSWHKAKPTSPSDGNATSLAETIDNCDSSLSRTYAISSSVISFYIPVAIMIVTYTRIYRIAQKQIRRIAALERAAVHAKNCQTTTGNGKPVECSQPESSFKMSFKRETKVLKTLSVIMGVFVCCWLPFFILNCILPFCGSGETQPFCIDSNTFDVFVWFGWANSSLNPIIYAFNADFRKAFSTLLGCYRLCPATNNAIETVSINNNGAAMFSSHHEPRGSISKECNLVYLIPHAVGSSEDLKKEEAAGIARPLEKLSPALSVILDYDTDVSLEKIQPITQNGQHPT

The target is the same in assay [11]. Briefly: HTS Assay for Allosteric Agonists of the Human D1 Dopamine Receptor: Primary Screen for Potentiators (AID 488982). Also: 0% is about no effect. The method, boiled down:
as §1

The target is the same in assay [12]. The assay can be described thus: HTS Assay for Allosteric Agonists of the Human D1 Dopamine Receptor: Primary Screen for Antagonists (AID 488983).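 Also: calcium flux response to an EC80 dopamine challenge measured with no-wash dye; % is scaled to controls: 0 for no effect and ±100 for the full control effect; nearly all actives have a fitted effect of over 65% in size.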 The method, boiled down:
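Calcium-flux read-out in inducible HEK293 T-REx cells expressing D1, dye-loaded 30–90 min at room temperature. Kinetic reads: 180 s after compound (agonist phase), then 180 s after an EC80 dopamine challenge.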

In assay [13] the target is ATPase family AAA domain-containing protein 5 (Homo sapiens) (UniProt Q96QE3). The assay can be described thus: Validation screen for small molecules that inhibit ELG1-dependent DNA repair in human embryonic kidney (HEK293T) cells expressing luciferase-tagged ELG1 (AID 493107).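 Also: series mostly up to about 46 µM; % is scaled to controls: 0 for no effect and ±100 for the full control effect; inhibitors lower the ELG1-luciferase luminescence signal; nearly all actives have a fitted effect of over 70% in size.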 The method, boiled down: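 Luciferase read-out, ONE-Glo, 30 min at room temperature, follows 16 h co-exposure at 37 C of compound and the DNA-damaging agent 5-fluorouridine. Cells: HEK293T with ELG1-luciferase fusion, 2,000 per well, DMSO as vehicle.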
ATPase family AAA domain-containing protein 5 (Homo sapiens), sequence (Q96QE3 whole entry, looked up, the tested form may be a part): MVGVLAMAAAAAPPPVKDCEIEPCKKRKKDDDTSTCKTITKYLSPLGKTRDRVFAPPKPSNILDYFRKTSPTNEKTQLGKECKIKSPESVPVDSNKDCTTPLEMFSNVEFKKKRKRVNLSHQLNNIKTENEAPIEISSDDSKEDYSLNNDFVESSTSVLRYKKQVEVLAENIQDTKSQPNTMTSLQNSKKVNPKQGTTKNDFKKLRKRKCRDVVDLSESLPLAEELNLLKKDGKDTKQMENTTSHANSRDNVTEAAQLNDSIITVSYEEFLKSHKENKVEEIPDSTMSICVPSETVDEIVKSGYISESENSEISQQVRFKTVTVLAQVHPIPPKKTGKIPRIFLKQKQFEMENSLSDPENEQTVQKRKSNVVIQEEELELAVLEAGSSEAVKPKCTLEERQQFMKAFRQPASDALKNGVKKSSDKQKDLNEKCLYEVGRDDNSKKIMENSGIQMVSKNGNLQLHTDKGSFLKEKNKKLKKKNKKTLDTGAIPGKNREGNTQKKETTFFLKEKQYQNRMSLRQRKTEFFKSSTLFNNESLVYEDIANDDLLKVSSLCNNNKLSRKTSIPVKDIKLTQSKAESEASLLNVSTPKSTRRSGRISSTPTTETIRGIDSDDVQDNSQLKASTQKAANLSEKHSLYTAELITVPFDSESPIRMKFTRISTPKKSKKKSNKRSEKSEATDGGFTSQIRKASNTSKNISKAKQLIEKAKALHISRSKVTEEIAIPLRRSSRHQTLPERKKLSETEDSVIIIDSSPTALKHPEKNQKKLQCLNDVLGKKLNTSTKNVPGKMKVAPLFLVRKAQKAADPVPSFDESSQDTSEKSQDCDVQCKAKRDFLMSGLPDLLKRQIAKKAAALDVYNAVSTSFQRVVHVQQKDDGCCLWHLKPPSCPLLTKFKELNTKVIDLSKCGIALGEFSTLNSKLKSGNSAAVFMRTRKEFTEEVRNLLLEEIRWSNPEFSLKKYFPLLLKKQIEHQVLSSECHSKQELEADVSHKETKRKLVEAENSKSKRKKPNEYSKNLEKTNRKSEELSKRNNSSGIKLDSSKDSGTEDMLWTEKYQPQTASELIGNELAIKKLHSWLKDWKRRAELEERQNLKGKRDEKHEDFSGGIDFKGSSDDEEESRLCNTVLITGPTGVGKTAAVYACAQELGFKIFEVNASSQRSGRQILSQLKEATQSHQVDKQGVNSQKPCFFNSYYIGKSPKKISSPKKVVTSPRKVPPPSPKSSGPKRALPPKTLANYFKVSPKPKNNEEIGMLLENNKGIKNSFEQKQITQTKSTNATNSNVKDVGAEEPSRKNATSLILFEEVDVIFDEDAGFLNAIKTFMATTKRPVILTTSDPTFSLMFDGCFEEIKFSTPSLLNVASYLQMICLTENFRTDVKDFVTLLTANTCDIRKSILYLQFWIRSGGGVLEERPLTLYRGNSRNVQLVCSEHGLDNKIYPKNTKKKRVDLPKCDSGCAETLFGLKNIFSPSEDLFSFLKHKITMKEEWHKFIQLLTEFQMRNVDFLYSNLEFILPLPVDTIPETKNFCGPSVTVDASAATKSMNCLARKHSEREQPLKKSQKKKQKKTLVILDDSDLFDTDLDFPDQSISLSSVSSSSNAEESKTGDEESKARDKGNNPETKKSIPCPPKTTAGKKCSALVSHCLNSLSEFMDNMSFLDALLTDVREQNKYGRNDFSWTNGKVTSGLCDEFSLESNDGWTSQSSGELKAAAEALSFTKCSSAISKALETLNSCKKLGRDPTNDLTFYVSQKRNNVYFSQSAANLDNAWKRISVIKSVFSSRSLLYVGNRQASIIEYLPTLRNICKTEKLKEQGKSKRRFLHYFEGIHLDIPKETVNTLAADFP

Assay [14] addresses Thyrotropin-releasing hormone receptor (Homo sapiens) (UniProt P34981). The assay can be described thus: qHTS for Small Molecule Agonists and Allosteric Enhancers of Human TRH Receptor: Validation Screen for Agonists (AID 493127;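 active = calcium activation more than 3 SD above the typical response in the agonist read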;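 also: intracellular calcium rise by fluo-8 fluorescence before TRH EC20 addition; 0% is about no effect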). The conditions noted are these: TRH receptor agonist cell assay; at 2 µM; stronger effect = higher value. The method, boiled down: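 Compound-evoked intracellular calcium release in fluo-8-loaded TRHR cells, read kinetically on FDSS (Ex 480/Em 530, 1 s/cycle) after 23 nL pintool transfer. Agonist phase preceded 10 nM TRH EC20 addition.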

The nature of assay [15]: qHTS for Inhibitors of Cell Surface uPA Generation: Validation Assay (AID 493164).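 Also: RAW 264.7 macrophage cells exposed to compound for 18 h; 0% is about no effect.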 The method, boiled down: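 ATP-Lite luminescence read-out: ATP remains high when uPA activity-dependent LF translocation into the cytoplasm is blocked. RAW 264.7 cells, 18 h compound exposure at 37 C; 7-point titration, 2.45 nM to 38.3 uM final.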
The nature of assay [16]: Validation screen for small molecules that induce genotoxicity in human embryonic kidney (HEK293T) cells expressing luciferase-tagged ELG1 (AID 493106). Also: 0% is about no effect. The method, boiled down: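 ELG1-luciferase reporter readout (ONE-Glo, 30 min, room temperature) after 16 hr compound treatment at 37 °C of HEK293T cells at 2,000 per well. Rising luminescence flags genotoxic stress.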
Assay [17] is described as follows: Nrf2 qHTS screen for inhibitors: Validation (AID 493153; active = well fitted inhibition curve with a large enough effect in the main read-out, with a control signal flat, not every such curve was filed as active). The conditions noted are these: Potency: luciferase luminescence; viability change: measured here: cytotoxicity max response. The method, boiled down:
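Concentration-response on A549 ARE_Fluc reporter cells exposed 18-24 h at 37 C, 5% CO2. Cytotoxicity read first by CellTiter-Fluor fluorescence (Ex 405/Em 525), then Nrf2 inhibition by BugLite luminescence after 15 min.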

In assay [18] the target is Chromobox protein homolog 1 (Homo sapiens) (UniProt P83916). Briefly: qHTS Validation Assay for Inhibitors of HP1-beta Chromodomain Interactions with Methylated Histone Tails (AID 488953). Also: nearly all actives have a fitted effect of over 50% in size. Also: potency is read from the fitted curve at half-maximal effect. The method, boiled down: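 AlphaScreen proximity signal from streptavidin donor and nickel chelate acceptor beads (final 10 ug/mL) after 30 min dark incubation. Compounds had 30 min at room temperature with preformed complex of 50 nM HP1-beta and 50 nM b-H3(1-18)K9me3 in PBS pH 7.4 with 0.01% Tween-20.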
Chromobox protein homolog 1 (Homo sapiens), sequence (P83916 whole entry, looked up): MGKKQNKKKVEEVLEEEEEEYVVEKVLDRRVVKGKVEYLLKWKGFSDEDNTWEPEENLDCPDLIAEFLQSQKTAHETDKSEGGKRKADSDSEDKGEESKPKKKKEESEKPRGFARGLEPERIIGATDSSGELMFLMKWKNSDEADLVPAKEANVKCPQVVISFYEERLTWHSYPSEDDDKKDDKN

Assay [19] addresses ATP-dependent 6-phosphofructokinase (Trypanosoma brucei brucei) (UniProt O15648). Briefly: qHTS Assay to Find Inhibitors of T. brucei phosphofructokinase: hit validation (AID 492961).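 Also: luminescence reports ADP formed as PFK phosphorylates fructose-6-phosphate with ATP; series mostly up to about 51 µM; % is scaled to controls: 0 for no effect and ±100 for the full control effect.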 The method, boiled down: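 Inhibition of parasite PFK is measured as reduced ADP formation, quantified via luciferase after ATP depletion. Assay used 0.1 mM ATP, 0.5 mM F6P, 1.25 nM enzyme, 45 min incubation.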

The structures appear in SMILES notation. “And” between values parts separate entries of the source, which are not always exact repeats. Equal values may be shown once. Records with an inconclusive call do not appear. The source made the active and inactive calls. Unless noted, calls follow the shape of the dose curve; as a rule, active = well fitted curve in the direction sought with a large enough effect; inconclusive = small, poorly fitted or top-dose-only effect, or another doubt; inactive = no such curve, though single readings can be large; an effect the other way counts as inactive or inconclusive.

Methanococcus maripaludis chaperonin (MmCpn), sequence (Q6LX38 1-543): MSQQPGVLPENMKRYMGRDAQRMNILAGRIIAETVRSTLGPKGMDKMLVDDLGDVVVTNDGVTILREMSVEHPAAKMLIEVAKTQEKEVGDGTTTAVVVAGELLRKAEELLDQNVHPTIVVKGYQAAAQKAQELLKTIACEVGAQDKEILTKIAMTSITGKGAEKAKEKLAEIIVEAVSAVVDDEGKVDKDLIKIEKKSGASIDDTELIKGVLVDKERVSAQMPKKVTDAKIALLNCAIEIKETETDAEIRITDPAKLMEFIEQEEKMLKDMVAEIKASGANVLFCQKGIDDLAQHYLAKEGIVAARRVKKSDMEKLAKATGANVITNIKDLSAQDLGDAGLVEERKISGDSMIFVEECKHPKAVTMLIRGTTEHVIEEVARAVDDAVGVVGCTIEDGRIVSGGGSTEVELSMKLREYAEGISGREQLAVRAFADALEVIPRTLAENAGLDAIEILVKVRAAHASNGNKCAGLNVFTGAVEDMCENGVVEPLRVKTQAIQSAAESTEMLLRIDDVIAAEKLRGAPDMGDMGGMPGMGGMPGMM
Thyrotropin-releasing hormone receptor (Homo sapiens), sequence (P34981 whole entry, looked up): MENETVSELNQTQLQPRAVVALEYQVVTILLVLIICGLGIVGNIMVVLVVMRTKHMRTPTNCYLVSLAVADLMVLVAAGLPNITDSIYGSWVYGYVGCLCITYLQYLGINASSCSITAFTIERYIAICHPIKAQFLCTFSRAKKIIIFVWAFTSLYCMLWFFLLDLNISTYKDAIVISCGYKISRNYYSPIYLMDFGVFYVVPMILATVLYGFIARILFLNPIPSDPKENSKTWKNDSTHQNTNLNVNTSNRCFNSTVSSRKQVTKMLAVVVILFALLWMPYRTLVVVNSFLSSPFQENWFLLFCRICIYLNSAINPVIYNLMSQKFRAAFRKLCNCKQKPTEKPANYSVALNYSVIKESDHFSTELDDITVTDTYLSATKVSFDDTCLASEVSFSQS
Flap endonuclease 1 (Homo sapiens), sequence (P39748 whole entry, looked up): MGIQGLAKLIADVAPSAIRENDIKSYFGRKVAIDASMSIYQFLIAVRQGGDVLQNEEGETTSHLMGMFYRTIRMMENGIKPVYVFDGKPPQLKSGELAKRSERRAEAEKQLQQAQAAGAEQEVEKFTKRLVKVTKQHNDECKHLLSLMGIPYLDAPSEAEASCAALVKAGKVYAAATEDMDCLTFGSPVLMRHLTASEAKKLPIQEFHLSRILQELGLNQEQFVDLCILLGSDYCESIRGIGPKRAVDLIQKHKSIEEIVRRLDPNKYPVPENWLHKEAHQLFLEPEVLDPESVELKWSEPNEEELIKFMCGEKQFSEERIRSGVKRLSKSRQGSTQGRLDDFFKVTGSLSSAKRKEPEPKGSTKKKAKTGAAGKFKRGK

Regarding `N[C@@H](CCl)C(=O)O`, the Potency entry in assay [1], in assay [2], in assay [4], in [5], in assay [6] and in [10] was “inactive” throughout. Further, the Potency result in assay [11], in [12] and in assay [13] was “inactive” each time. In addition, the result in assay [3], in assay [7], in [8], in [9] and in assay [15] was inactive. Besides, the activation in assay [14] is 1.31% (inactive).
`OC1CCCCC1N1CCC(c2ccccc2)CC1` (configuration not stated): the Potency entry in assay [1], in assay [2], in assay [4], in [5], in assay [6] and in assay [10] was “inactive” in each case. Moreover, the Potency result in assay [11], in assay [12], in assay [16], in [13] and in assay [17] was “inactive” throughout. For the same compound, the compound was called inactive in assay [3], in assay [7], in [8], in assay [9] and in assay [15]. Moreover, in assay [14], the activation is -3.5% (inactive). Besides, the viability change in [17] was -3.18%.
For the compound `CCCN1CC[C@@H]2c3cc(O)ccc3CC[C@@H]21`, the Potency result in assay [1], in [2], in [4], in [5], in assay [6] and in assay [10] was “inactive” throughout. Further, the Potency entry in assay [11], in assay [16], in assay [13] and in assay [17] was “inactive” throughout. The compound was called inactive in [3], in [7], in [8], in assay [9] and in assay [15]. For the same compound, in [14], the activation was -5.31% (inactive). For the same compound, in assay [17], the viability change stood at 9.01%.
Consider `CC(=O)NBr`, for which the Potency entry in [1], in [2], in assay [4], in [5], in [6] and in assay [18] was “inactive” throughout. Also, the Potency result in assay [10], in assay [11], in [12], in assay [16], in assay [13] and in assay [17] was “inactive” in each case. For the same compound, the outcome in assay [3], in assay [7], in assay [8], in assay [9] and in assay [15] was inactive. Moreover, the activation in assay [14] is -0.0625% (inactive). The viability change in [17] was 1.41%.
As for `Clc1cc(I)cc(Cl)c1NC1=NCCN1`, the Potency entry in [1], in [2], in assay [4], in assay [5], in assay [6] and in [18] was “inactive” in each case. The Potency entry in [10], in [11], in assay [12], in [16] and in assay [13] was “inactive” each time. For the same compound, the compound was classed as inactive in [3], in assay [7], in [8], in [9] and in [15]. Also, the activation in [14] was 1.69% (inactive).
Regarding `CN(N=O)c1ccc(O)c(O)c1`, the Potency result in assay [1], in assay [2], in assay [10], in assay [11], in [12] and in assay [16] was “inactive” in each case. For the same compound, the Potency entry in assay [13] and in assay [17] was “inactive” in each case. For the same compound, the compound was called inactive in assay [3], in assay [7], in [8] and in [15]. Further, the Potency in assay [4] was 947 nM (active); in assay [5], 2670 nM (active); in [6], 2.51 µM (active) and 2.38 µM (active); in [18], 1580 nM (active). Further, in assay [14], the activation is -0.438% (inactive). In addition, the viability change in assay [17] came out at 0.531%.
Take `CC12NC(Cc3ccccc31)c1ccccc12` (configuration not stated): the Potency result in assay [1], in [2], in assay [4], in assay [5], in assay [6] and in assay [10] was “inactive” each time. Besides, the Potency result in assay [11], in assay [12], in assay [19], in assay [16], in assay [13] and in assay [17] was “inactive” in each case. Also, the compound was called inactive in assay [3], in assay [7], in [8], in assay [9] and in [15]. Moreover, the viability change in assay [17] was determined as 6.2%.
